APP 5'UTR act: APP 5'UTR luciferase reporter activation. activation, % at 2 µM. actives 1% (n = 190,000). AID 1276. SH-SY5Y APP 5'UTR luciferase reporter, luminescence; zero percent = DMSO vehicle wells;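 active = activation above a set limit, based on mean plus 3 SD of controls, cut at about 140% in these data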
STAT1 activator: activators of IFN-gamma induced STAT1 signaling | NIH 3T3 STAT1-luciferase reporter, luminescence; 100% = IFN-gamma alone, no compound | activation (% of control), % at 5.5 µM | actives 2.6% (n = 200,000);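 active = activation above the screen-wide mean activation plus 3 SD, cut at about 130% in these data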;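 note: raw ratio to IFN-gamma control signal so 100% means no change and 0% no light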
Wee1 stabilizer: blocks degradation of human Wee1 kinase. HeLa Luc-Wee1K328M stability, luciferase luminescence; 100% = proteasome inhibitor MG132 effect. P30291. actives 1.2% (n = 220,000). reporter increase, % at 5 µM;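 active = activation above the mean of all tested compounds plus 3 SD, set per screening run, cut at about 8.8% in these data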;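 note: cells exposed to compound for 20 h before luminescence read; 0% = DMSO alone and 100% = MG132 at 30 µM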
Target sequence (P30291 whole entry K328M): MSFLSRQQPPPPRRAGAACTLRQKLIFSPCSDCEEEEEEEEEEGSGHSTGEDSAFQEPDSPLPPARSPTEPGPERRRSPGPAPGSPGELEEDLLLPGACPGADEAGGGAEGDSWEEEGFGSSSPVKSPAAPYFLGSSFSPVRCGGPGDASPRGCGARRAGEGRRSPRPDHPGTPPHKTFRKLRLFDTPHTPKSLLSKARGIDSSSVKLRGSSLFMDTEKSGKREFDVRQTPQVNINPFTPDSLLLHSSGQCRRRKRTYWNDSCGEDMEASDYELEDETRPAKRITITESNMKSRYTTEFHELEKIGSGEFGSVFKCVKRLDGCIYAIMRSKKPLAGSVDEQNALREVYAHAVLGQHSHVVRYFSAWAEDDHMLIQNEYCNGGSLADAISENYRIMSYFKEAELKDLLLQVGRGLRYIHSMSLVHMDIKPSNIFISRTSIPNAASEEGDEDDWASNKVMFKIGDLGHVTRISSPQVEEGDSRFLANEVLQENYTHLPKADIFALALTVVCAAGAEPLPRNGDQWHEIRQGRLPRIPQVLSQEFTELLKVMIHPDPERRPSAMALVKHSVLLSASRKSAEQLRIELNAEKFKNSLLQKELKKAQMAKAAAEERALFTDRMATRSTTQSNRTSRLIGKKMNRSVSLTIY
APP transl inh: APP translation inhibition; SH-SY5Y APP 5'UTR-luciferase reporter, luminescence; inhibition, % at 2 µM; actives 0.82% (n = 190,000); AID 1285;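 active = inhibition above a set limit, derived from the sample mean plus 3 SD, cut at about 45% in these data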
NF-kB neuron act: compounds increasing NF-kB expression in human neuronal cells | NF-kB reporter expression; stronger effect = higher value | fold change at 12.5 µM | actives 1.6% (n = 190,000); in the data active = fold change above about 3.3
Hsp70 act: Hsp70 transcriptional activation, primary screen | activation, % at 10 µM | HeLa Hsp70 promoter luciferase reporter, luminescence; scaled: vehicle 0, proteasome-inhibitor control 100% | AID 1203 | actives 0.04% (n = 200,000);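 active = activation above the mean across all tested compounds plus 3 SD, cutoff set per campaign, cut at about 5.5% in these data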;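 note: 100% = MG132 at 30 µM as the positive control and 0% = DMSO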
The depositor's hits bear a star; nt = not tested or not shown. Shown are actives, neighbours in structure and some others; about 4.8% of the full set was active somewhere.

SMILES | APP 5'UTR act | STAT1 activator | Wee1 stabilizer | APP transl inh | NF-kB neuron act | Hsp70 act
CCn1cnc2sc(C(=O)Oc3cccc(C)c3)c(C)c2c1=O | 10 | 132* | 2 | -10 | 1.8 | 0
Cc1ccc(/C=N/NC(=S)NC(C)C)o1 | -72 | 105 | 0 | 72* | 1.2 | 0
COc1ccc(N(C)S(=O)(=O)c2cccc(C(=O)NCc3ccc4c(c3)OCO4)c2)cc1 | 2 | 100 | 8 | -2 | 0.8 | 0
COc1cccc(C(=O)NC2=NCCS2)c1 | 126 | 118 | -3 | -126 | 3.2 | -1
Cc1ccc(CN(C(=O)c2cc3ccccc3oc2=O)C2CCS(=O)(=O)C2)cc1 (centres undefined) | 31 | 112 | 2 | -31 | 2 | 0
CC1(C)CC(=O)c2c(O)cc(OCc3ccc(Br)cc3)cc2O1 | 139* | 146* | 2 | -139 | 1.5 | 0
NC(N)=Nc1nc2cc([N+](=O)[O-])ccc2o1 | 10 | 107 | 1 | -10 | 1.3 | 0
Cc1ccc(O)c(C(=O)/C=C/c2ccc3c(c2)OCCCO3)c1 | 27 | 107 | 9.2* | -27 | 2.2 | 0
COc1ccc(-n2cc(-c3ccccc3)c3c(NCCCN4CCOCC4)ncnc32)cc1 | -3 | 102 | 8.9* | 3 | 0.46 | 0
COc1ccc(NC(=O)Nc2nnc(-c3cccs3)s2)cc1 | nt | nt | 2 | nt | nt | nt
Cc1ccc(N/N=C(\C#N)C(=O)c2ccsc2)cc1 | nt | nt | -3 | nt | nt | nt
O=Cc1ccc(Oc2cnccn2)cc1 | -76 | 100 | 4 | 76* | 1 | 0
Cc1ccc(NCc2ccccc2O)cc1C | 1 | 104 | 10* | -1 | 1.9 | 0
COc1ccc(C(=O)Nc2ccc(Cl)c(Cl)c2)c(OC)n1 | 42 | 131* | 3 | -42 | 4.6* | 0
Cc1ccc(-n2[nH]c(C)c(/C=N/c3ccccn3)c2=O)cc1 | 12 | 98 | -1 | -12 | 1.2 | 0
COc1ccc(N2CCN(C(=O)C3(C)CC3(Cl)Cl)CC2)cc1 (centres undefined) | 12 | 100 | 0 | -12 | 1 | 0
Cc1nc2ccc(NC(=O)NC(=O)c3c(Cl)cccc3Cl)cc2o1 | nt | nt | 10* | nt | nt | nt
O=C(CN1CCN(c2ncccn2)CC1)N1CCCc2c1c(=O)oc1ccc(O)cc21 | -72 | 103 | 0 | 72* | 0.94 | 0
CCN(CC)CC(=O)Nc1ccc(C)cc1Br | 13 | 104 | -1 | -13 | 1.3 | 0
O=C(CNc1ccc2c(c1)OCO2)N/N=C\c1cn(Cc2ccc(F)cc2)c2ccccc12 | -12 | 102 | 0 | 12 | 1.2 | 0
O=C(CNC(=O)c1ccccc1)OC1CCCCC1 | 94 | 135* | 0 | -94 | 2.9 | 0
Cc1c(N2C(=O)C(=O)/C(=C(/O)c3ccc(Br)cc3)C2c2cccnc2)c(=O)n(-c2ccccc2)n1C (centres undefined) | -9 | 102 | 3 | 9 | 1.2 | 0
O=c1c2ccccc2cnn1-c1ccc(Cl)nn1 | 8 | 111 | 5 | -8 | 1.4 | 1
CNC(=O)NC(=S)NC(=O)c1ccc(OC)cc1 | 22 | 104 | -1 | -22 | 1.9 | 0
COC(=O)c1ccc(Cn2cnc3c(cnn3-c3ccc(F)cc3)c2=O)o1 | -1 | 99 | -2 | 1 | 0.99 | 0
SMILES | APP 5'UTR act | STAT1 activator | Wee1 stabilizer | APP transl inh | NF-kB neuron act | Hsp70 act
COC(=O)Cn1c(C)nc2c(sc3nc(C)cc(C)c32)c1=O | 24 | 141* | 3 | -24 | 3 | 0
Cc1cccc(-c2nc3cc([N+](=O)[O-])ccc3o2)c1 | 82 | 116 | -2 | -82 | 3.5* | 0
C(/C=C/c1ccccc1)=N/N1CCN(c2ccccc2)CC1 | 11 | 126 | -1 | -12 | 1.1 | 0
C/C(CCC(C)C)=N\NC(=O)COc1ccccc1-c1ccccc1 | -94 | 100 | 4 | 94* | 1.3 | 0
O=C1CCCC2=C1C(c1ccc(O)c(O)c1)c1c(ccc3ncccc13)N2 (centres undefined) | -9 | 106 | -3 | 9 | 1.4 | 0
CCSc1nc(O)cc(=O)[nH]1 | nt | nt | 11* | nt | nt | nt
Clc1ccc(-c2nnc(SCc3nc4ccccc4[nH]3)o2)c(Cl)c1 | 55 | 96 | -1 | -56 | 1.1 | 0
O=C(NCc1ccco1)C1CC(c2ccc(Cl)c(Cl)c2)=NO1 (centres undefined) | -8 | 104 | 2 | 8 | 1.1 | 0
O=[N+]([O-])c1cccc(CSc2cccc[n+]2[O-])c1 | 12 | 97 | 1 | -12 | 1.1 | 0
O=C(OCCN(C1=NS(=O)(=O)c2ccccc21)c1ccccc1Cl)c1ccc(Cl)cc1 | -6 | 97 | 9.7* | 6 | 0.93 | 0
Sc1oc(-c2ccccc2)cc1C=Nc1ccccc1 | 30 | 134* | -1 | -30 | 3 | 0
Cc1ccc(Cn2ncn(-c3ccccc3)c2=O)cc1 | -1 | 113 | 0 | 1 | 1.5 | 0
Cc1ccc2c(COC(=O)C3=COCCO3)cc(=O)oc2c1 | 50 | 132* | 4 | -50 | 3 | 0
Cc1nc2ccc(NC(=O)N3CCOCC3)cc2s1 | -11 | 99 | 10* | 11 | 1.1 | 0
COCCN(CCOC)C(=O)c1sc2nc(-c3ccccc3)cn2c1C | 4 | 101 | 0 | -4 | 0.84 | 0
COc1ccc(-c2cc(=O)c3cc(C)ccc3[nH]2)cc1 | 99 | 150* | 5 | -99 | 6.5* | 0
O=[N+]([O-])c1cc(/C=N/N2CCCCC2)ccc1Cl | 4 | 132* | 2 | -4 | 3.2 | 0
O=C(COc1ccccc1-c1ccccc1)NN=C1CCCC1 | -82 | 104 | 3 | 82* | 1.1 | 0
C[C@@H]1NC(=O)[C@H](CCCN=C(N)N)NC(=O)c2cc([N+](=O)[O-])cc(I)c2OCC[C@@H](C(N)=O)NC1=O | -15 | 104 | -2 | 15 | 1.1 | 0
COC(=O)C1C(=O)C=C(Nc2ccc(F)cc2)CC1c1ccc(OC)cc1 (centres undefined) | 5 | 112 | -2 | -5 | 1.9 | 0
COc1ccc(C(=O)N/C(=C/c2cccs2)c2nc3ccccc3[nH]2)cc1OC | 8 | 100 | -4 | -8 | 1.3 | 0
CCOc1ccc(C(C)NC(=S)NC2CCCCC2)cc1 (centres undefined) | 5 | 87 | 4 | -6 | 1.2 | 1
CNc1nc(-c2ccc3c(c2)CCN3C(=O)CC(C)(C)C)c(C)s1 | 4 | 126 | 5 | -4 | 2.3 | 0
NC(=O)c1ccc(N=Nc2c(-c3ccccc3)[nH]n(-c3ccccc3)c2=O)cc1 | -69 | 102 | -3 | 69* | 1.3 | 0
N#C/C(=C\c1c(N2CCOCC2)nc2ccccn2c1=O)C(=O)NC1CCS(=O)(=O)C1 (centres undefined) | nt | nt | 1 | nt | nt | nt
O=c1c2ccccc2ncn1Cc1ccc(Cl)cc1 | 15 | 98 | 0 | -15 | 1.1 | 0

Screening data (PubChem BioAssay)
